Source: PubChem BioAssay (Tox21)
Records with an inconclusive call do not appear. The source made the active and inactive calls. Unless noted, the call rests on the fitted dose curve; in most records, active means well fitted curve in the direction sought with a large enough effect in the repeat runs; inconclusive means weak or mixed curves; inactive means no such curve, though single readings can be large; an effect the other way counts as inactive or inconclusive.

Assays:
[1] = qHTS assay to identify aromatase inhibitors - cell viability counter screen (AID 743084);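 further: cells stimulated with testosterone during compound exposure; nearly all actives have a fitted effect of over 55% in size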
[2] = qHTS assay to identify small molecule that activate the aryl hydrocarbon receptor (AhR) signaling pathway - cell viability counter screen (AID 743086);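 further: HepG2 liver cells carrying the AhR DRE luciferase reporter; series mostly up to about 70 µM; nearly all actives have a fitted effect of over 45% in size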
Procedure, shortened: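 HepG2-AhR-luc (HG2L7.5c1) cells, 4000/well, treated 24 h at 37 C with compound; viability measured as CellTiter-Fluor fluorescence after 30 min in the same wells as the luciferase read.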

[3] = biological target: Peroxisome proliferator-activated receptor gamma (Homo sapiens) (UniProt P37231); assay: qHTS assay to identify small molecule agonists of the peroxisome proliferator-activated receptor gamma (PPARg) signaling pathway (AID 743094; active means well fitted activation curve with a large enough effect in the signal ratio in the repeat runs, not every such curve was filed as active; the % refers to the signal ratio)
Procedure, shortened: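 Following 5 h plating at 37C, PPARg-bla HEK293H cells receive compound or DMSO for 17 h; fluorescence intensity is recorded after LiveBLAzer B/G loading for 1 h at room temperature.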

[4] = qHTS assay to identify small molecule antagonists of the peroxisome proliferator-activated receptor gamma (PPARg) signaling pathway - cell viability counter screen (AID 743194); further: nearly all actives have a fitted effect of over 55% in size
Procedure, shortened: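 Cytotoxicity counter screen in PPARg-bla HEK293H cells, same wells as reporter assay. Compounds plus 50 nM rosiglitazone (final) for 17 h at 37 C, then viability read by CellTiter-Glo luminescence.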

[5] = qHTS assay for small molecule agonists of the antioxidant response element (ARE) signaling pathway - cell viability counter screen (AID 743203; calls by dose curve; further: nearly all actives have a fitted effect of over 55% in size)
Procedure, shortened: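 Compounds in DMSO were pinned onto ARE-bla HepG2 cells plated 5 hrs earlier at 2,000 cells/well. Sixteen hours later at 37C/5% CO2, CellTiter-Glo was added and luminescence measured after 30 min at room temperature.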

[6] = qHTS assay for small molecule activators of the heat shock response signaling pathway - cell viability counter screen (AID 743209); further: nearly all actives have a fitted effect of over 50% in size
Procedure, shortened: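 Counter screen for cytotoxicity in HeLa HSE-bla reporter cells. Treatment was 5 h at 37 C; viability was detected by luminescent ATP assay (CellTiter-Glo) in the same wells as the beta-lactamase read.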

[7] = qHTS assay for small molecule activators of the heat shock response signaling pathway (AID 743210; active means well fitted activation curve with a large enough effect in the signal ratio in the repeat runs, with a control signal flat, not every such curve was filed as active; the % refers to the signal ratio; further: series mostly up to about 63 µM)
Procedure, shortened: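 HSE-bla HeLa cells (beta-lactamase reporter under heat shock response elements), plated overnight, then exposed to compounds 5 h at 37 C; LiveBLAzer B/G FRET substrate added, 2.5 h at room temperature, fluorescence intensity read.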

[8] = qHTS assay to identify small molecule agonists of the peroxisome proliferator-activated receptor delta (PPARd) signaling pathway - cell viability counter screen (AID 743211); further: nearly all actives have a fitted effect of over 55% in size
Procedure, shortened: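 Tox21 library compounds, delivered in DMSO, were incubated 17 h with PPARd-bla HEK293H cells; cytotoxicity was taken from CellTiter-Glo luminescence read 30 min after reagent addition.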

[9] = biological target: Peroxisome proliferator-activated receptor delta (Homo sapiens) (UniProt Q03181); assay: qHTS assay to identify small molecule agonists of the peroxisome proliferator-activated receptor delta (PPARd) signaling pathway (AID 743212; calls by dose curve)
Procedure, shortened: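 GeneBLAzer UAS-bla HEK293H cells carrying a PPARδ construct were exposed to compounds at 37 °C. Beta-lactamase activity was read by FRET fluorescence after 2 h at room temperature with LiveBLAzer B/G substrate.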

[10] = qHTS assay to identify small molecule antagonists of the peroxisome proliferator-activated receptor delta (PPARd) signaling pathway - cell viability counter screen (AID 743213); further: nearly all actives have a fitted effect of over 50% in size
Procedure, shortened: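 HEK293H PPARd UAS-bla cells, 5 h pre-incubation, compound + L165041 300 nM final, 17 h 37 C; B/G FRET substrate 2 h RT; then CellTiter-Glo 30 min RT, luminescence.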

[11] = biological target: Peroxisome proliferator-activated receptor delta (Homo sapiens) (UniProt Q03181); assay: qHTS assay to identify small molecule antagonists of the peroxisome proliferator-activated receptor delta (PPARd) signaling pathway (AID 743215; active means well fitted inhibition curve with a large enough effect in the signal ratio in the repeat runs, not every such curve was filed as active; the % refers to the signal ratio;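 further: cells stimulated with agonist L165041 at 300 nM final during compound exposure; series mostly up to about 62 µM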)
Procedure, shortened: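 With L165041 present at 300 nM final, compounds were incubated 17 h at 37 C on PPARd UAS-bla HEK293H cells. A FRET-based beta-lactamase substrate was then applied for 2 h at room temperature and fluorescence intensity recorded.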

[12] = qHTS assay for small molecule agonists of the antioxidant response element (ARE) signaling pathway (AID 743202; active means well fitted activation curve with a large enough effect in the signal ratio in the repeat runs, not every such curve was filed as active; the % refers to the signal ratio)
Procedure, shortened: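 ARE-bla HepG2 cells (beta-lactamase reporter under the antioxidant response element), plated 5 hours, then exposed to compounds 16 hours at 37 C. LiveBLAzer B/G FRET substrate added for 2 hours at room temperature; fluorescence intensity read.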

[13] = qHTS assay to identify small molecule agonists of the farnesoid-X-receptor (FXR) signaling pathway - cell viability counter screen (AID 743218); further: nearly all actives have a fitted effect of over 45% in size
Procedure, shortened: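 After 16 h at 37 C with test compounds, FXR-bla HEK 293T cells were given LiveBLAzer B/G substrate for 2 h at RT and then CellTiter-Glo; luminescence was taken after 30 min.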

[14] = biological target: Vitamin D3 receptor (Homo sapiens) (UniProt P11473); assay: qHTS assay to identify small molecule agonists of the vitamin D receptor (VDR) signaling pathway (AID 743222; calls by dose curve)
Procedure, shortened: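 VDR-bla cells were seeded, left 4 h, treated with compounds in DMSO for 16 h, incubated 2 h at RT with B/G FRET substrate, and read for fluorescence.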

[15] = biological target: Vitamin D3 receptor (Homo sapiens) (UniProt P11473); assay: qHTS assay to identify small molecule antagonists of the vitamin D receptor (VDR) signaling pathway (AID 743223; active means well fitted inhibition curve with a large enough effect in the signal ratio in the repeat runs, not every such curve was filed as active; the % refers to the signal ratio)
Procedure, shortened: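 Quantitative HTS in VDR-bla reporter cells stimulated with 1alpha,25-dihydroxyvitamin D3, 3 nM final. Compound exposure 16 h, 37C, 5% CO2. Read-out: beta-lactamase FRET substrate fluorescence, 2 h RT.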

[16] = qHTS assay to identify small molecule antagonists of the farnesoid-X-receptor (FXR) signaling pathway - cell viability counter screen (AID 743221; active means well fitted cell-killing curve with a large enough effect in the repeat runs, not every such curve was filed as active; further: nearly all actives have a fitted effect of over 50% in size)
Procedure, shortened: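 Cytotoxicity is taken from ATP luminescence (CellTiter-Glo, 30 min, room temperature) in FXR-bla HEK 293T cells previously incubated 16 h at 37 C with compound and chenodeoxycholic acid at 50 uM final.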

[17] = biological target: Peroxisome proliferator-activated receptor gamma (Homo sapiens) (UniProt P37231); assay: qHTS assay to identify small molecule antagonists of the peroxisome proliferator-activated receptor gamma (PPARg) signaling pathway (AID 743191; calls by dose curve; further: series mostly up to about 63 µM; nearly all actives have a fitted effect of over 30% in size)
Procedure, shortened: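 GeneBLAzer PPARg UAS-bla HEK293H cells, 5 h post-plating, exposed to compounds 17 h at 37C. LiveBLAzer B/G FRET substrate added for 1 h at room temperature; beta-lactamase reporter read by fluorescence intensity.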

[18] = biological target: Bile acid receptor (Homo sapiens) (UniProt Q96RI1); assay: qHTS assay to identify small molecule antagonists of the farnesoid-X-receptor (FXR) signaling pathway (AID 743217; active means well fitted inhibition curve with a large enough effect in the signal ratio in the repeat runs, not every such curve was filed as active; the % refers to the signal ratio)
Procedure, shortened: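 In this cell-based antagonist screen, inhibition of CDCA-driven (50 uM final) UAS-beta-lactamase expression in HEK 293T cells was measured by FRET fluorescence following 16 h compound exposure at 37 °C.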

[19] = biological target: Bile acid receptor (Homo sapiens) (UniProt Q96RI1); assay: qHTS assay to identify small molecule agonists of the farnesoid-X-receptor (FXR) signaling pathway (AID 743220; active means well fitted activation curve with a large enough effect in the signal ratio in the repeat runs, not every such curve was filed as active; the % refers to the signal ratio)
Procedure, shortened: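 Beta-lactamase reporter under UAS control in GeneBLAzer FXR HEK 293T cells (5000/well) measured with LiveBLAzer FRET substrate after 2 h at room temperature. Compound exposure lasted 16 h at 37C.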

Measured: Potency

Sequence of Peroxisome proliferator-activated receptor gamma (Homo sapiens) (P37231 whole entry, looked up): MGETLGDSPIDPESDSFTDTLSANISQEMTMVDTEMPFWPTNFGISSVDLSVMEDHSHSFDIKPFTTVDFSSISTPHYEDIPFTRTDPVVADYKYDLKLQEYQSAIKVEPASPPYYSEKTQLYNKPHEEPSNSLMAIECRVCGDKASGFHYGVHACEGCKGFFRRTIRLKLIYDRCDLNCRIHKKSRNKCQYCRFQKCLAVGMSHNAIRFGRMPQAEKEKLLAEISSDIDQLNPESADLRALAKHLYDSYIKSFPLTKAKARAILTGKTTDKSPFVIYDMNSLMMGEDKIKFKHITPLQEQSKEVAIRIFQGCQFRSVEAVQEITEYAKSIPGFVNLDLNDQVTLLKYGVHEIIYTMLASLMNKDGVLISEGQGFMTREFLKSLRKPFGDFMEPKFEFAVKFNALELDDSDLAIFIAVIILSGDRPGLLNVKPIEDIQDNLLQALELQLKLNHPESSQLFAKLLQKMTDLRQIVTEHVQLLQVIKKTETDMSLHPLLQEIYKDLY
Sequence of Peroxisome proliferator-activated receptor delta (Homo sapiens) (Q03181 whole entry, looked up): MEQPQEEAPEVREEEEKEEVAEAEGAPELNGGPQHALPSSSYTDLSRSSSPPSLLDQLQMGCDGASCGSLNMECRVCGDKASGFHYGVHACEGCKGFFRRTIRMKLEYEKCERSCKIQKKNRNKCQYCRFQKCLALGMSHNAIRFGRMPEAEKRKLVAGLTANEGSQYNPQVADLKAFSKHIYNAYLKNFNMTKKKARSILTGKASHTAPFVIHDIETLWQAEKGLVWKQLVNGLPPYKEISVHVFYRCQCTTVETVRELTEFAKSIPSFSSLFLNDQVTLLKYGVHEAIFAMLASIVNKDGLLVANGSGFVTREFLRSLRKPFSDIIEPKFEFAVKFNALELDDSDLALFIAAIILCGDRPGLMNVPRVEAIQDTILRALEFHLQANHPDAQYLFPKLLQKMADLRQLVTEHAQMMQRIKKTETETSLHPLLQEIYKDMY
Sequence of Vitamin D3 receptor (Homo sapiens) (P11473 whole entry, looked up): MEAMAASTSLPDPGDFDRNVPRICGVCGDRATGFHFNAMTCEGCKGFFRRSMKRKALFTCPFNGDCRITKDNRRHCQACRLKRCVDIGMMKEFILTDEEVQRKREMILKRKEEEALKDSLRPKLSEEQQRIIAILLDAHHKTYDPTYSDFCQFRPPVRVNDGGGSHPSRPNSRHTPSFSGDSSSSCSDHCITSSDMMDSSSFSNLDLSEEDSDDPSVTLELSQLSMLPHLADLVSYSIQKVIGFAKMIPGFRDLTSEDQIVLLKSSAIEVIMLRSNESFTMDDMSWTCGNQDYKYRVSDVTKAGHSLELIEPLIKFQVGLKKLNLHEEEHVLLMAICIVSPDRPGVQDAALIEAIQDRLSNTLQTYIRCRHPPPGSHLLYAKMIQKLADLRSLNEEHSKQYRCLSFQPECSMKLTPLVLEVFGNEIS
Sequence of Bile acid receptor (Homo sapiens) (Q96RI1 whole entry, looked up): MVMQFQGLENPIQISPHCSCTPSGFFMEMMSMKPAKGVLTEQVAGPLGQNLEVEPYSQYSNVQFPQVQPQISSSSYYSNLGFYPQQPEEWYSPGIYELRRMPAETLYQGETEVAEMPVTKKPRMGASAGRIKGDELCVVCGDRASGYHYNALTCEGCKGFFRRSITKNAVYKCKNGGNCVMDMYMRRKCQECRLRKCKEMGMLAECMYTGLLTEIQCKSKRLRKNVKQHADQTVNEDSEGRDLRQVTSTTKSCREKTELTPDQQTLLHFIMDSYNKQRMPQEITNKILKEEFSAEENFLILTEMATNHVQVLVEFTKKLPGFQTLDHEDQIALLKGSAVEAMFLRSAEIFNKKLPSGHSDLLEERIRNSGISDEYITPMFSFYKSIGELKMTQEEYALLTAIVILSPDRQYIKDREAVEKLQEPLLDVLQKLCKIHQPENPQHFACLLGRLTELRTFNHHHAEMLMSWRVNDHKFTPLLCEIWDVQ

Nc1c2c(nc3ccccc13)CCCC2O (stereo not given)
not listed: [12] | [13] | [14] | [15] | [16] | [17] | [18] | [19]
inactive: all other assays above

Brc1c(NC2=NCCN2)ccc2nccnc12
not listed: [3] | [7] | [9] | [11] | [16] | [17] | [18] | [19]
inactive: all other assays above

C=C1CC[C@H]2C[C@@H]1C2(C)C
not listed: [6] | [11] | [17] | [18] | [19]
inactive: all other assays above

CC(=O)OC/C=C(\C)CC/C=C(\C)CCC=C(C)C
not listed: [5] | [7] | [12] | [15] | [18] | [19]
inactive: all other assays above

CCOC(=O)C(=O)OCC
not listed: [1] | [13] | [18] | [19]
inactive: all other assays above

Cc1cc(O)cc2c1O[C@](C)(CCC[C@H](C)CCC[C@H](C)CCCC(C)C)CC2
not listed: [5] | [8] | [9] | [10] | [11] | [16] | [17]
inactive: all other assays above

CCOC(=O)CC(C)=O
not listed: [1] | [3] | [9] | [11] | [15] | [17] | [18] | [19]
inactive: all other assays above

CN1CCCC1
not listed: [4] | [7] | [9] | [11] | [13] | [15]
inactive: all other assays above

CC(C)NCC(O)c1ccc(NS(C)(=O)=O)cc1 (stereo not given)
not listed: [1] | [3] | [17] | [18] | [19]
inactive: all other assays above

NS(=O)(=O)c1cc(C(=O)NN2C[C@H]3[C@H]4CCC(C4)[C@H]3C2)ccc1Cl
inactive: [4] | [12] | [5] | [7] | [8] | [10] | [13] | [16]

CCOC(=O)c1cccc(N)c1
not listed: [3] | [11] | [17] | [18] | [19]
inactive: all other assays above

CC(=O)OCC(=O)[C@@]1(O)CC[C@H]2[C@@H]3CCC4=CC(=O)CC[C@]4(C)[C@H]3C(=O)C[C@@]21C
inactive: [1] | [2] | [4] | [5] | [8] | [9] | [10] | [13]

COC(=O)CCSCCC(=O)OC
not listed: [1] | [3] | [6] | [13] | [14] | [15] | [17]
inactive: all other assays above

NCCc1cnc[nH]1
inactive: [1] | [2] | [4] | [12] | [5] | [7] | [8] | [10] | [13]
